# Records with an inconclusive call do not appear. Values without a mark were called inactive. Active and inactive are the calls of the source. Calls come from the whole dose curve; as a rule, active = well fitted inhibition curve with a large enough effect; inconclusive = small, poorly fitted or top-dose-only effect; inactive = flat fitted curve, though single readings scatter.
# Experiment: P-glycoprotein substrates identified in KB-8-5-11 adenocarcinoma cell line, qHTS therapeutic library screen (AID 1346987); note: nearly all actives have a fitted effect of over 65% in size
# Conditions: KB-8-5-11 (P-gp overexpressing) viability, CellTiter-Glo, 72 h; series mostly up to 44.5 µM; activity change, negative = cytotoxicity: at the top concentration
# Procedure, shortened: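 Luminescence from CellTiter-Glo, read 5 min after addition, quantified survival of KB-8-5-11 (P-gp-overexpressing) cells exposed to compounds for 72 h. AC50 was derived from concentration-response curves.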
# % is set by controls: 0 for no effect and ±100 for the full control effect.
Compound,"activity change, negative = cytotoxicity",outcome
C[C@]12CCC[C@](C)(C(=O)O)C1CCC13C=C(CO)C(CCC12)C3 (some centres undefined),2.32%,
C=CC(C)(O)CC/C=C(/C)C(=O)OC1C(OC2OCC(OC3OC(CO)C(O)C(O)C3O)C(OC3OCC(O)C(OC4OC(C)C(O)C(O)C4O)C3O)C2O)COC(OC(=O)C23CCC(C)(C)CC2C2=CCC4C5(C)CCC(OC6OC(CO)C(OC7OC(CO)C(O)C(OC8OCC(O)C(O)C8O)C7O)C(O)C6O)C(C)(C)C5CCC4(C)C2(C)CC3O)C1O (centres undefined),-0.997% [at 5.11 µM],
N[C@@H](CC(=O)N1CCn2c(nnc2C(F)(F)F)C1)Cc1[nH]nc2c(F)c(F)ccc12,0.719%,
CC(=C/C(=O)O)/C=C/[C@]1(O)[C@@]2(C)CO[C@]1(C)C[C@H](O[C@@H]1O[C@H](CO)[C@@H](O)[C@H](O)[C@H]1O)C2,,inactive [at 17.3 µM]
CC1CCCC2OC2C(=O)c2c(O)cc(O)cc2CC(=O)O1 (centres undefined),6.64%,
CC1(C)CC2C3=CCC4C5(C)CCC(OC6OC(CO)C(O)C(OC7OC(CO)C(O)C(OC8OC(CO)C(O)C(OC9OC(COC%10OC(CO)C(O)C(O)C%10O)C(O)C(O)C9O)C8O)C7O)C6O)C(C)(C)C5CCC4(C)C3(C)CCC2(C(=O)O)CC1O (centres undefined),-1.4% [at 9.29 µM],
CN1CCC(c2c[nH]c3ccc(NC(=O)c4ccc(F)cc4)cc23)CC1,,inactive
COc1ccccc1-n1c(SCC(=O)Nc2nc3ccc(C)cc3s2)nc2c(c1=O)SCC2,-3.59% [at 17.3 µM],
COc1cc([C@H]2OC[C@@H]3[C@@H](c4ccc(O[C@@H]5O[C@H](CO)[C@@H](O)[C@H](O)[C@H]5O)c(OC)c4)OC[C@]23O)ccc1O,,inactive [at 17.3 µM]

# Reference: PubChem BioAssay (NCATS)
